HT1080-NT tox: kills 2HG-producing HT-1080-NT fibrosarcoma cells | HT-1080-NT fibrosarcoma viability, CellTiter-Glo ATP luminescence, 48 h | Potency, µM (series often up to 46.1 µM), for the others: at the top dose activity, negative = less viability, hits mostly cytotoxic | actives 1.6% (n = 360,000) | AID 686970;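 note: NT is the 2HG producing partner of a matched IDH1 knockdown line; potency is the fitted concentration of half-maximal effect; 0% = DMSO-treated cells and -100% = media-only wells without cells; nearly all actives have a fitted effect of over 55% in size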
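Compounds were tested in concentration-response format on HT-1080-NT cells for 48 hours at 37 degrees C. Cell viability came from CellTiter-Glo luminescence; curves were classified by r2, response magnitude and activity.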
IL-1B inflam inh: inflammasome signaling inhibition, IL-1 beta readout | THP-1 LPS/ATP IL-1B secretion, AlphaLISA, 16 h; stronger effect = lower value | activity change, % at 57.5 µM | actives 4.7% (n = 360,000); in the data active = activity change below about -50%; inconclusive = mostly about -30% to -49%
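Secreted IL-1B measured by AlphaLISA bead assay after 16 h compound exposure of THP-1 cells; compounds (final up to 57.5 uM) added 1 h before LPS (250 ng/mL) and ATP (1.25 mM) stimulation; lower signal means less secretion.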
TDP1 cell CPT: growth inhibition of DT40 Tdp1-/-;hTDP1 cells with camptothecin (screen for TDP1 inhibitors); AID 686979; chicken DT40 Tdp1-/-;hTDP1 cells + 20 nM CPT, ATP luminescence, 48 h; Potency, µM (highest dose often 46.2 µM), inactives show at the highest dose activity change, negative = growth inhibition, hits mostly inhibitors; actives 12% (n = 420,000); note: potency is the fitted concentration of half-maximal effect; nearly all actives have a fitted effect of over 55% in size
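Cell growth measured by CellTiter-Glo luminescence after a minimum 48 h, 37 C compound exposure with 20 nM CPT in Tdp1-knockout DT40 cells stably expressing hTDP1, seeded 400/well; qHTS titration format.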
HT1080 IDH1KD tx: toxicity to HT-1080 IDH1 knockdown cells (counter line). Potency, µM (doses to about 46.1 µM), for the others: at the highest dose activity, negative = toxicity, actives largely listed as cytotoxic. actives 2% (n = 360,000). AID 686971. HT-1080 IDH1 knockdown viability, ATP luminescence, 48 h;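 note: potency is the fitted concentration of half-maximal effect; 0% = DMSO wells and -100% = cell-free medium wells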
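Viability of IDH1-knockdown HT-1080 fibrosarcoma cells was assessed by CellTiter-Glo after 48 h at 37 °C with titrated compound; concentration-effect curves were classified by fit quality and response size.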
TDP1 cell noCPT: qHTS for Inhibitors of human tyrosyl-DNA phosphodiesterase 1 (TDP1): qHTS in cells in absence of CPT | DT40 Tdp1-/- hTDP1 cells, no CPT, ATP luminescence, 48 h | Potency, µM (doses to about 46.2 µM), for inactives: at the highest dose activity change, negative = growth inhibition, usual class: inhibitors | actives 15% (n = 420,000) | AID 686978, 2013; note: potency is the fitted concentration of half-maximal effect; nearly all actives have a fitted effect of over 55% in size
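Chicken DT40 Tdp1-/- cells complemented with human TDP1, screened without camptothecin (DMSO vehicle only), 400 cells/well. Compounds pin-transferred, cells incubated at 37 °C for at least 48 hr. Growth read as ATP-dependent luminescence (CellTiter-Glo, 30 min at RT).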
Numbers without * were called inactive; ? = inconclusive; nt = no result shown; ! = not confirmed by another sample. In the library only some 19% were active in any assay of this set; here they are far more common. Unless noted, calls come from the whole dose curve; as a rule, active = well fitted curve in the direction sought with a large enough effect; inconclusive = small, poorly fitted or top-dose-only effect, or another doubt; inactive = no such curve, though single readings can be large; an effect the other way counts as inactive or inconclusive. Unless noted, % is set by controls: 0 for no effect and ±100 for the full control effect.

SMILES	HT1080-NT tox	IL-1B inflam inh	TDP1 cell CPT	HT1080 IDH1KD tx	TDP1 cell noCPT
Cc1nc2c(-c3ccc(F)cc3)c(C)nn2c(C)c1CCC(=O)NCc1ccc(F)cc1	nt	nt	-8%	nt	-9%
CN1/C(=C\C(=O)C[n+]2ccc(C(=O)c3ccccc3)cc2)C(C)(C)c2ccccc21	-28%	-19	0.82µM*	?	1.2µM*
Cc1ccc(C(=O)Nc2ccc(N3CCCC3)cc2)cc1	2%	-10	7%	3%	-18%
COc1ccccc1CNC(=O)c1ccc(OC(F)F)c(OC)c1	5%	7	27%	0%	-21%
O=C1C2=C(S[C@@H]3O[C@H](CO)[C@@H](O)[C@H](O)[C@H]3O2)C(=O)c2ccccc21	nt	nt	0.65µM*	nt	0.65µM*
O=C(O)CCCC(=O)Nc1cccc(-c2nc3ccccc3[nH]2)c1	-2%	1	-7%	1%	-6%
CC(C)c1ccc(-c2noc(SCC(=O)N3CCN(c4ccccc4F)CC3)n2)cc1	nt	nt	23µM*	nt	21µM*
CCOc1ccc2nc(NC(=O)C3=NN(c4ccccc4)C(=O)CC3)sc2c1	-2%	20	?	-1%	26µM*
COc1ccc(S(=O)(=O)NCCCn2ccnc2)cc1Cl	-2%	-1	7%	8%	8%
CCSc1ccccc1C(=O)Nc1nc2ccccc2c(=O)[nH]1	-14%	6	?	?	21µM*
Cc1ccsc1-c1nc(CN(C)C(C2CC2)C2CC2)c(C)o1	-13%	-9	?	-14%	?
Cn1nc(-c2ccc(N3CCCCC3)c(NC(=O)c3ccco3)c2)c2ccccc2c1=O	12%	32	21µM*	14%	16µM*
CCc1ccc(C2CC(c3ccccc3)Nc3nc(N)nn32)cc1 (configuration not stated)	2%	13	-6%	11%	-19%
CCOC(=O)C1=NN(c2ccccc2)C(=O)/C1=C\c1ccc(N(C)C)cc1	-5%	-5	-17%	-3%	?
Cc1cc(C(C)(C)C)c(OC(=O)[C@@H]2OC(c3ccccc3)=C[C@H]2c2ccccc2)c(C(C)(C)C)c1	6%	16	-29%	5%	?
Cc1cccc(NC(=O)CSc2nnc(C)c(C)n2)c1	20%	9	1%	25%	7%
O=C(COC(=O)CCC1CCCC1)Nc1cccc(S(=O)(=O)N2CCOCC2)c1	-2%	-87*	-20%	11%	-27%
CC1CC(C)CN(S(=O)(=O)c2ccc(C(=O)Nc3nnc(-c4cccs4)o3)cc2)C1 (configuration not stated)	14µM*	26	6.3µM*	?	5µM*
CSCC[C@H](NC(=O)[C@H](Cc1ccc(OS(=O)(=O)O)cc1)NC(=O)[C@@H](N)CC(=O)O)C(=O)NCC(=O)N[C@@H](Cc1c[nH]c2ccccc12)C(=O)N[C@@H](CCSC)C(=O)N[C@@H](CC(=O)O)C(=O)N[C@@H](Cc1ccccc1)C(N)=O	nt	nt	6%	nt	-27%
O=C(CCC(=O)N1CCN(S(=O)(=O)c2ccc3ccccc3c2)CC1)NCC(F)(F)F	0%	6	-1%	0%	-3%
c1ccc2c(NC3CCCC3)nnc(NC3CCCC3)c2c1	-18%	-24	?	-30%	16µM*
COc1cccc(CNC(=O)[C@@H]2CCCN2C(=O)[C@H]2CCCCN2C(=O)c2cccs2)c1	21%	-8	-7%	5%	-7%
O=S(=O)(CCN1CCN(C(c2ccccc2)c2ccccc2)CC1)C(F)(F)F	?	-18	7.3µM*	18µM*	18µM*
O=C(NC1CCCC1)C(c1ccccc1)n1c(-c2cccc3ccccc23)nc2ccccc21 (configuration not stated)	?	22	?	?	?
CC(C)c1cccc(C(C)C)c1NC(=O)COC(=O)c1ccc2c(c1)S(=O)(=O)c1ccccc1C2=O	-1%	-5	-11%	-1%	-8%
SMILES	HT1080-NT tox	IL-1B inflam inh	TDP1 cell CPT	HT1080 IDH1KD tx	TDP1 cell noCPT
Cc1cccc(N2CCN(C(=S)Nc3ccc4nc(N5CCN(C)CC5)cc(C)c4c3)CC2)c1C	-10%	4	1.3µM*	1%	1µM*
Cn1c(SCC(=O)NCC2COc3ccccc3O2)nnc1C(F)(F)F (configuration not stated)	0%	-5	0%	0%	-4%
Cc1cccc(C(c2sc3nc(-c4ccco4)nn3c2O)N2CCOCC2)c1 (configuration not stated)	nt	nt	0%	nt	-23%
COc1ccc(NC(=O)C(CC(=O)O)C(C)c2ccccc2)cc1 (configuration not stated)	10%	45	16µM*	12%	?
COC(=O)C1=C(C)N(C)C(C)=C(C(=O)OC)C1c1ccc(Cl)cc1	3%	2	-24%	-8%	?
C=CCn1c(=O)/c(=C/c2cc(OC)c(OC)c(OC)c2)s/c1=C(/C#N)c1nc2ccccc2n1C	-4%	19	23µM*	-9%	18µM*
CCC(C)NC(=O)Nc1ccc2c(c1)N(C)C(=O)c1ccccc1S2 (configuration not stated)	-22%	6	?	?	7%
O=C(Nc1cc(S(=O)(=O)Nc2ccc(Cl)cc2)ccc1N1CCCCC1)c1ccc(F)cc1	?	-66*	21µM*	?	18µM*
CCC(=O)NC1(Cc2ccc(O)cc2)CCCCC1	-17%	0	-5%	4%	-14%
CCOc1cc(CNCCCN2CCOCC2)ccc1OCC(=O)Nc1cccc2ccccc12	10µM*	-5	23µM*	11µM*	3.7µM*
O=C(Cn1c(O)c(/C=C2\C=Nc3ccccc32)sc1=O)N1CCOCC1	-14%	-5	-8%	-9%	?
